# Data taken from PubChem BioAssay.
# Values joined by “and” are separate entries in the source; they are usually repeats but may differ in a detail not shown here. Equal entries are not always repeated. Inconclusive results are not listed. Active and inactive are the calls of the source.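 How the source made its calls, unless noted: active means superoxide response below 65% of plate, a cut near 3 SD across the whole screen; inactive means the rest.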
# Legend:
# [1] = yeast TOR pathway RPL19A-GFP modulators, primary screen, cell-based, S. cerevisiae, multiplex flow cytometry (AID 1862; in the data active means percent of DMSO control GFP below about 86%;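 further: lower values mimic rapamycin by blocking the RPL19A rise seen in DMSO cells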); conditions: S. cerevisiae RPL19A-GFP strain, flow cytometry fluorescence, 3 h; at 10 µM; stronger effect = lower value
# [2] = modulators of MEP2-GFP levels in yeast, primary screen, S. cerevisiae, multiplex flow cytometry (AID 1867;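 active means GFP response, as percent of the DMSO control, above the screen-wide mean plus 3 SD, about 139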;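 further: median GFP channel fluorescence of barcode-gated MEP2-GFP cells measured by flow cytometry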); conditions: S. cerevisiae MEP2-GFP strain, 3 h, at 10 µM, stronger effect = higher value, 100% means same as DMSO wells
# [3] = modulators of CIT2-GFP expression in yeast, primary screen, S. cerevisiae, GFP fusion, multiplex flow cytometry (AID 1870;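 active means percent response above a set limit, the screen-wide mean plus 3 SD, cut at about 130% in these data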;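 further: barcoded CIT2-GFP strain pooled with four other GFP strains with rapamycin as positive control; median GFP fluorescence per well over plate mean of DMSO wells so 100% = DMSO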); conditions: 3 h, at 10 µM, stronger effect = higher value
# [4] = modulators of LAP4-GFP expression in yeast, primary screen, S. cerevisiae, multiplex flow cytometry (AID 1873;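 active means GFP signal, as percent of the solvent control, above the screen mean plus 3 SD, about 149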); conditions: 3 h, at 10 µM, stronger effect = higher value
# [5] = modulators of AGP1-GFP expression in yeast TOR pathway, primary screen, cell-based, multiplex flow cytometry, S. cerevisiae (AID 1887;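 active means GFP signal above the screen-wide mean plus 3 SD, that is over about 124.5% of the solvent control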;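 further: AGP1-GFP fusion strain of S. cerevisiae within a five-strain barcoded multiplex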); conditions: 3 h, at 10 µM, stronger effect = higher value
# [6] = inhibitors of CD8+ T cell-vesicle binding, pilot screen, LFA-1/ICAM-1 modulator project, MLPCN validation set, flow cytometry (AID 2523;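 active means response below a set limit, under 55% cells CD8-positive and vesicle-bound, and CD8 cells' 90th-percentile brightness under 279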;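 on vesicle binding response: mean PE anti-B7-1 fluorescence of CD8+ cells relative to row control; 100% = QL9-loaded vesicles with DMSO vehicle in the same plate row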); conditions: 2C mouse CD8+ T cells, at 7 µM, stronger effect = lower value; double positive events: measured here: CD8+/vesicle+ event percentage
# [7] = target: Integrin beta-1 (Homo sapiens) + Integrin alpha-4 (Homo sapiens) (UniProt P13612+P05556); experiment: inhibition of HUTS-21 binding to VLA-4, pilot screen, VLA-4 allosteric modulator project, U937 cells, HUTS-21 mAb, flow cytometry, validation set (AID 2674;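 active means inhibition above 50%, about 3 SD of the validation set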;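 further: antibody binding induced by the VLA-4 ligand LDV present at three times its Kd; 0% = LDV ligand with antibody and no compound and 100% = antibody without LDV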); conditions: HUTS-21 LIBS mAb binding, at 6.7 µM, stronger effect = higher value, binding induced by LDV ligand
# [8] = superoxide lowering in aged yeast cells, pilot screen, validation compound set (AID 2706);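 further: yeast exposed to compound for one week at 30 degrees C before staining; 100% = mean of all compound wells on the same plate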; conditions: S. cerevisiae aging, superoxide DHE fluorescence; at 10 µM; stronger effect = lower value
# [9] = target: Beta-adrenergic receptor kinase 1 (Homo sapiens) (UniProt P25098); experiment: GRK2 binders displacing RNA aptamer, biochemical, validation, human GRK2, bead flow cytometry (AID 488806;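 active means aptamer binding inhibition above 30%, about 3 SD of noise from non-fluorescent compounds; inactive means inhibition at or below 30%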); conditions: bead-bound GRK2, FAM-aptamer displacement, at 10 µM, stronger effect = higher value
# [10] = target: Beta-2 adrenergic receptor (Homo sapiens) (UniProt P07550); experiment: beta2AR agonists driving receptor internalization, pilot screen, cell-based, FAP fluorogen, flow cytometry, validation set (AID 504459;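 active means percent response above 42, roughly 3 SD of non-fluorescent test compounds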;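 further: agonist-driven loss of surface beta2AR via internalization measured by FAP dye flow cytometry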); conditions: Am2.2-beta2AR cells, FAP surface receptor flow cytometry; at 10 µM; stronger effect = higher value
# [11] = target: AP-2 complex subunit beta (Homo sapiens) (UniProt P63010); experiment: inhibitors of arrestin peptide binding to AP2, pilot screen, biochemical, validation set, GST-AP2 beads, flow cytometry (AID 504541;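 active means inhibition above 54%, about 3 SD of non-fluorescent compounds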;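 further: AP2 carries R879A mutation and is captured from E. coli lysate; bead-bound FITC arrestin peptide fluorescence measuring arrestin peptide binding to AP2; 0% = DMSO wells and 100% = excess unlabeled arrestin peptide control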); conditions: FITC arrestin peptide, at 10 µM, stronger effect = higher value, AP2 beta2 appendage fragment, R879A mutant
# [12] = yeast V-ATPase proton transport modulators, S. cerevisiae, pHLuorin, HTS validation (AID 504600; in the data active means response above about 15%;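 further: plate controls were DMSO for no effect and reference compound for full effect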); conditions: S. cerevisiae pHLuorin cytosolic pH, at 10 µM, stronger effect = higher value
# [13] = system: anti-desmoglein-3 scFv antibody binding to human DSG3; experiment: inhibitors of anti-DSG3 scFv binding to DSG3, pilot screen, biochemical, validation compound set, bead-based, flow cytometry (AID 588368;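 active means binding below the plate cutoff, the plate median minus 3 SD, with a reading above zero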;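 further: signal is the median channel fluorescence of bead-bound GFP antibody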); conditions: Protein G beads, DSG3-Fc, scFv-GFP binding, at 10 µM, stronger effect = lower value
# [14] = inhibitors of fungal efflux pumps CDR1, CDR2, MDR1, pilot screen, validation compound set, multiplex, phenotypic (AID 588506;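 active means efflux inhibition above 0.42, the validation set average plus 4 SD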;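 further: Nile Red retained in cells so higher fluorescence means more efflux inhibition; 0 = negative control wells and 1 = enniatin B 25 µM full block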); conditions: S. cerevisiae pump-expressing triplex, Nile Red efflux flow cytometry; at 10 µM; stronger effect = higher value; the pumps come from Candida albicans
# [15] = target: ATP-binding cassette sub-family B member 6 (Homo sapiens) (UniProt Q9NP58); experiment: ABCB6 transporter inhibitors, pilot screen, K562-ABCB6 cells, flow cytometry, validation set (AID 588550;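 active means inhibition above the screen-wide mean plus 3 SD, about 51%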;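 further: 0% = DMSO wells and 100% = benzethonium chloride 70 µM positive control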); conditions: K562-ABCB6 porphyrin accumulation, 1 h, at 10 µM, stronger effect = higher value
# [16] = promoters of myeloid differentiation in arrested cells, primary screen, cell-based, GFP/MAC1 double positive, flow cytometry, validation set (AID 588685;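 active means differentiation response of at least 50%, scaled between solvent and reference control, from cells with both markers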;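 further: compound exposure lasts four days before antibody staining and flow analysis; 0% = DMSO wells and 100% = 5 µM fulvestrant positive control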); conditions: ER-HoxA9 marrow cells, stronger effect = higher value, normalized: vehicle 0, fulvestrant 100
# Sequence of Beta-2 adrenergic receptor (Homo sapiens) (P07550 whole entry, looked up): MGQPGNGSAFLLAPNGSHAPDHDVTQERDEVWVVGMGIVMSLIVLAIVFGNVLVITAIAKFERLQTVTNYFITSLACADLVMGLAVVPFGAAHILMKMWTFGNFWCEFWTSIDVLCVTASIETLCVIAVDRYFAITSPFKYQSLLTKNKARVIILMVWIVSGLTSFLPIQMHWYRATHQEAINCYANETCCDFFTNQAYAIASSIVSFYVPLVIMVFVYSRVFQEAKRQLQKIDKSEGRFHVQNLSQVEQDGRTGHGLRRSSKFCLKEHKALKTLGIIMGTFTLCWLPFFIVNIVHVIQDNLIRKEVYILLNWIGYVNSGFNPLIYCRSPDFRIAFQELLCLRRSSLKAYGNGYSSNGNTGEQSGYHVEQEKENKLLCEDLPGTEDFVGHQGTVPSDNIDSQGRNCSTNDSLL
# Sequence of Integrin beta-1 (Homo sapiens) + Integrin alpha-4 (Homo sapiens) (P05556 whole entry, looked up): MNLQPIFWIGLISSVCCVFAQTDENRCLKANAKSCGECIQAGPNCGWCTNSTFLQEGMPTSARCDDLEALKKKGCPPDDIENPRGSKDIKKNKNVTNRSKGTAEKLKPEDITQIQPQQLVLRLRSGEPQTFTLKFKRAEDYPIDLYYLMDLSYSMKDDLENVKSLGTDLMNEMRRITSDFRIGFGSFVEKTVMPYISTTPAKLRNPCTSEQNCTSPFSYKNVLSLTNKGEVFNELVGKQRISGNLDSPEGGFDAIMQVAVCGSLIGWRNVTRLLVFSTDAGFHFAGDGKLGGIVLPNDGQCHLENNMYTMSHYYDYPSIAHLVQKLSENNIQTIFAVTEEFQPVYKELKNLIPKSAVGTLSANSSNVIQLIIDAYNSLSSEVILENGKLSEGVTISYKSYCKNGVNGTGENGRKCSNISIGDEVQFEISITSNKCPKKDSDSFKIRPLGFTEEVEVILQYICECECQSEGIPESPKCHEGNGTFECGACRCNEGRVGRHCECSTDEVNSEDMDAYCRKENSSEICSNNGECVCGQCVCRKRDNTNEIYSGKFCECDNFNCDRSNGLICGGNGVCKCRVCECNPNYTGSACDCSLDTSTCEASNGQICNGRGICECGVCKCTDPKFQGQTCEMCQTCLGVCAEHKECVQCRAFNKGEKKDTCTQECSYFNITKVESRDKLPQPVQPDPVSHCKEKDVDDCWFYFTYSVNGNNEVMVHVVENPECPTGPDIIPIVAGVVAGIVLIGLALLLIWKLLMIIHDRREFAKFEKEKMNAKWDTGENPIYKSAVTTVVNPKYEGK
# Sequence of Integrin beta-1 (Homo sapiens) + Integrin alpha-4 (Homo sapiens) (P13612 whole entry, looked up): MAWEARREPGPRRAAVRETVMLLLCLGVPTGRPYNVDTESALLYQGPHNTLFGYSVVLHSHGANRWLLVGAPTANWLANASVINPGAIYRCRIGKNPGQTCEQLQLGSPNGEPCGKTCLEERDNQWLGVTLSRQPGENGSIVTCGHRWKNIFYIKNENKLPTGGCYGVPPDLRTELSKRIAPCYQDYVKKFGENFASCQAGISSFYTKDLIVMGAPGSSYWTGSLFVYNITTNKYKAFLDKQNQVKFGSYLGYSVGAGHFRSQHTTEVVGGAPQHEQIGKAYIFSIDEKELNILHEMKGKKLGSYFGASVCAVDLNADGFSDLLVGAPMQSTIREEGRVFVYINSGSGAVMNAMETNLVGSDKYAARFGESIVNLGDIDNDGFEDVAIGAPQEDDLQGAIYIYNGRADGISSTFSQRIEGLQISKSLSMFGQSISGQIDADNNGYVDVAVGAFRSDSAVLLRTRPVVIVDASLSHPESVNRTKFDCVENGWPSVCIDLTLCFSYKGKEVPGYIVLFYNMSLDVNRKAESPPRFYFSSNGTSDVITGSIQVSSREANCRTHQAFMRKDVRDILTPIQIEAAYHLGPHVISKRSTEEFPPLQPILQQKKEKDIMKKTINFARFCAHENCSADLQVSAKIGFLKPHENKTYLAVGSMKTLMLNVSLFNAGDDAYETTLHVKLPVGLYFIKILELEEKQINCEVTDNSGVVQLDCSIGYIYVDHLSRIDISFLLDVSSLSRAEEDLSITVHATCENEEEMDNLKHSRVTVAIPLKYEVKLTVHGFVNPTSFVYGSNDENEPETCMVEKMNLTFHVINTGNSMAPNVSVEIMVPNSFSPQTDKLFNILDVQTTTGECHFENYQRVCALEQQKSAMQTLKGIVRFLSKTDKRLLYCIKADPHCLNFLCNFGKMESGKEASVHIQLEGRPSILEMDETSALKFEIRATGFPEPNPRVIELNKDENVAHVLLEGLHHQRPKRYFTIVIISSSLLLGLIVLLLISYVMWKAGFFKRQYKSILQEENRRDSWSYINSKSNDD
# Sequence of AP-2 complex subunit beta (Homo sapiens) (P63010 whole entry, looked up, the tested form may be a part, one chain of several): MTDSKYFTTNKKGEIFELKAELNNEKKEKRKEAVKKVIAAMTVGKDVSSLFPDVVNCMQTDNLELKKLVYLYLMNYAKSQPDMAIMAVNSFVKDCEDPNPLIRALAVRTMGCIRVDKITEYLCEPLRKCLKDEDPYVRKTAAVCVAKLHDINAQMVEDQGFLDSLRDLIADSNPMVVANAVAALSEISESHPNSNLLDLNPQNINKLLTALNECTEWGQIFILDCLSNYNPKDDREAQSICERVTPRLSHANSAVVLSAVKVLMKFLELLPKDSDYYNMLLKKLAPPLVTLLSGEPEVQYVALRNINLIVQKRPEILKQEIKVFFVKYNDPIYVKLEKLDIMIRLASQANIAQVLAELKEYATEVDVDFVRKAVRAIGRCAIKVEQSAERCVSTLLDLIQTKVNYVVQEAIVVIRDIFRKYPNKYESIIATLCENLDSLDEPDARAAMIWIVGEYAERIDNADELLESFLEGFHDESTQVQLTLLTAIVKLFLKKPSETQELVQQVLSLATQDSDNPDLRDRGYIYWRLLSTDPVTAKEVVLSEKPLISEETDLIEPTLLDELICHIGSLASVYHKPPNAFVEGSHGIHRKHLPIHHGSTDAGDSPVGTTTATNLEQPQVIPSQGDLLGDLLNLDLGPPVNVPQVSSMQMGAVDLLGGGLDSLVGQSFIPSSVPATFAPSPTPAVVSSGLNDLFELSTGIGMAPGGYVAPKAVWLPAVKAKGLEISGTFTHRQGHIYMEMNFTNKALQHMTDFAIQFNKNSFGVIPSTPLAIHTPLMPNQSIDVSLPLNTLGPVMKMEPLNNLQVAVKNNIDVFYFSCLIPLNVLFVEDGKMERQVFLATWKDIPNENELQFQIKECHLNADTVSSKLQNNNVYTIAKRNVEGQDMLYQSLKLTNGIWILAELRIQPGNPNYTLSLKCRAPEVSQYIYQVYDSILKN
# Sequence of Beta-adrenergic receptor kinase 1 (Homo sapiens) (P25098 whole entry, looked up): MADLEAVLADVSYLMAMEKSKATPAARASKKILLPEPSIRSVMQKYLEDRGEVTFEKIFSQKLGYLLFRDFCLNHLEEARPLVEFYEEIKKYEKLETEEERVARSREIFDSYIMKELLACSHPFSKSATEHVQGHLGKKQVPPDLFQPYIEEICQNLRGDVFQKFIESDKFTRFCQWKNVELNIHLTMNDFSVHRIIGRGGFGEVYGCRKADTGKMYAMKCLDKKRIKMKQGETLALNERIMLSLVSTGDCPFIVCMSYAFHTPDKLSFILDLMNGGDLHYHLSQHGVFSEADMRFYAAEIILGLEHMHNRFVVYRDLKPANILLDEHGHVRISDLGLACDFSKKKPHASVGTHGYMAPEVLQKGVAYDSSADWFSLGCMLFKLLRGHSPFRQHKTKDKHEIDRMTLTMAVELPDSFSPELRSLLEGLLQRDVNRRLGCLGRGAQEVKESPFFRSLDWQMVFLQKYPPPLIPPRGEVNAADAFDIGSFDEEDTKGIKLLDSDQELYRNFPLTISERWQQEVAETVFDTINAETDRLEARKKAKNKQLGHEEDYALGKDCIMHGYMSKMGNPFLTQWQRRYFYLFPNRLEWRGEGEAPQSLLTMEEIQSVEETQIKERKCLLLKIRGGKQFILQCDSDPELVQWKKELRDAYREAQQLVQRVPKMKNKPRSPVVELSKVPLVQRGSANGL
# Sequence of ATP-binding cassette sub-family B member 6 (Homo sapiens) (Q9NP58 whole entry, looked up): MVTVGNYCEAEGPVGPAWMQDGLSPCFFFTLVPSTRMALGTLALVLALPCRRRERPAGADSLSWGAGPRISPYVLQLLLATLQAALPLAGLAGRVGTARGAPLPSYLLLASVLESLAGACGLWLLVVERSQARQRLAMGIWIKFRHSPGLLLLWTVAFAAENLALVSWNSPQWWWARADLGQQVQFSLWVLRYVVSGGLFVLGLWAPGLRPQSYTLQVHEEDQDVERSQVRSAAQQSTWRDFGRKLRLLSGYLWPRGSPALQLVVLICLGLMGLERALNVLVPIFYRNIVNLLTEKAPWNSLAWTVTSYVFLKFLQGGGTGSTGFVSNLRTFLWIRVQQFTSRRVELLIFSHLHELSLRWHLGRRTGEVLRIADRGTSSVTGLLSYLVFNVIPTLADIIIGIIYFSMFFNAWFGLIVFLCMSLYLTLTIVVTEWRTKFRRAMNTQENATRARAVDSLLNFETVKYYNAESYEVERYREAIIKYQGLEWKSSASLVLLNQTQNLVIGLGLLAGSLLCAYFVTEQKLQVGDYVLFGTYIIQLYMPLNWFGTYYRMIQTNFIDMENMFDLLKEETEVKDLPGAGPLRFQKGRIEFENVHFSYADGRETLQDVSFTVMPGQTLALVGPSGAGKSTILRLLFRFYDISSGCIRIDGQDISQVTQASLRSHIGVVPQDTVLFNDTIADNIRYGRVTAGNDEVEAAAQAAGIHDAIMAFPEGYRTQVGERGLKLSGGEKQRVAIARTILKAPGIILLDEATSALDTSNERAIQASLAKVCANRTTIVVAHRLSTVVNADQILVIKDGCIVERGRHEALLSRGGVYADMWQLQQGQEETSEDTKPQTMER
SMILES,percent of DMSO control GFP [1],GFP response vs DMSO [2],percent response of DMSO control [3],GFP response vs DMSO [4],"GFP response, % of DMSO [5]",double positive events [6],vesicle binding response [6],inhibition [7],superoxide response (% of plate) [8],aptamer binding inhibition [9],response [10],inhibition [11],response [12],binding (% of control) [13],efflux inhibition (fraction of control) [14],inhibition [15],differentiation response [16]
COc1cc(CNc2nnnn2C)ccc1OCc1ccc(F)cc1Cl,102% (inactive),101% (inactive),98.2% (inactive),92.3% (inactive),97.2% (inactive),66.7%,150% (inactive),3.98% (inactive),51.5% (active),-1% (inactive),15.7% (inactive),16.9% (inactive),0.17% (inactive),104% (inactive),0.68 (active),7% (inactive),-5.68% (inactive)
COc1c2c(nc3occc13)C(CC=C(C)C)(OC)C(O)CC2 (stereo not drawn),89.1% (inactive),131% (inactive),110% (inactive),95.7% (inactive),98.2% (inactive),63.2%,144% (inactive),-4.21% (inactive),95.4% (inactive),6% (inactive),3.58% (inactive),-9.37% (inactive),-1.04% (inactive),103% (inactive),0.01 (inactive),11% (inactive),3.28% (inactive)
Cc1ccc(C2CC(=O)C(C=NCCN3CCN(C(=S)Nc4ccccc4)CC3)=C(O)C2)cc1 (stereo not drawn),103% (inactive),104% (inactive),91.2% (inactive),110% (inactive),107% (inactive),60.8%,417% (inactive),-0.27% (inactive),104% (inactive),5% (inactive),-26.2% (inactive),-7.49% (inactive),-3.06% (inactive),101% (inactive),0.5 (active),3% (inactive),-10.9% (inactive)
COc1ccc(C2NCCC3(O)CCCCC23)c(OC)c1OC (stereo not drawn),98.8% (inactive),99.6% (inactive),93.9% (inactive),107% (inactive),97.4% (inactive),57.7%,199% (inactive),-11.3% (inactive),105% (inactive),1% (inactive),-8.95% (inactive),10.4% (inactive),-2.26% (inactive),102% (inactive),-0.06 (inactive),6% (inactive),-18.4% (inactive)
COc1cc(C(=O)Nc2cccc(-c3nnc(-c4ccco4)o3)c2)ccc1OC(C)=O,103% (inactive),103% (inactive),104% (inactive),109% (inactive),107% (inactive),52.3%,52.3% (active),12.5% (inactive),109% (inactive),5% (inactive),3.82% (inactive),64.4% (active),2.66% (inactive),106% (inactive),0.17 (inactive),-5% (inactive),-10.9% (inactive)
CS(=O)(=O)NCc1ccc(C(=O)NCc2ccccc2)cc1,98.4% (inactive),107% (inactive),100% (inactive),127% (inactive),123% (inactive),55.6%,174% (inactive),-19% (inactive),105% (inactive),-8% (inactive),-27.9% (inactive),-12% (inactive),4.07% (inactive),98.7% (inactive),-0.04 (inactive),-5% (inactive),-3.02% (inactive)
CCN1CCn2c3c(c4cc(Cl)ccc42)CCCC31 (stereo not drawn),99.3% (inactive),102% (inactive),97.7% (inactive),107% (inactive),116% (inactive),62.3%,154% (inactive),-10.5% (inactive),106% (inactive),5% (inactive),-10.7% (inactive),-7.04% (inactive),3% (inactive),104% (inactive),-0.09 (inactive),-8% (inactive),-21.7% (inactive)
COc1ccccc1Oc1c(C)oc2c(CN3CCN(CCO)CC3)c(O)ccc2c1=O,104% (inactive),101% (inactive),109% (inactive),98% (inactive),104% (inactive),58.7%,111% (inactive),-11.8% (inactive),96.1% (inactive),-1% (inactive),6.51% (inactive),-2.65% (inactive),0.24% (inactive),103% (inactive),-0.14 (inactive),-1% (inactive),11.5% (inactive)
O=C(O)CP(=O)(O)O,97.2% (inactive),105% (inactive),93.4% (inactive),105% (inactive),96.8% (inactive),66.7%,206% (inactive),11% (inactive),99% (inactive),6% (inactive),6.2% (inactive),3.17% (inactive),-1.85% (inactive),105% (inactive),0.03 (inactive),16% (inactive),-4.57% (inactive)
Cc1ccc(CSCC(=O)N2CCCC2)cc1,102% (inactive),98.7% (inactive),101% (inactive),106% (inactive),106% (inactive),63.7%,132% (inactive),20.4% (inactive),95% (inactive),-2% (inactive),7.33% (inactive),-2.44% (inactive),-8.52% (inactive),97.9% (inactive),-0.05 (inactive),0% (inactive),-8.96% (inactive)
CC1=NN(C(=O)c2ccc(Br)cc2)C(O)(c2ccccc2)C1 (stereo not drawn),100% (inactive),96.6% (inactive),102% (inactive),109% (inactive),103% (inactive),64.3%,165% (inactive),13.7% (inactive),86.9% (inactive),0% (inactive),5.99% (inactive),-5.19% (inactive),-3.1% (inactive),96.8% (inactive),0.36 (inactive),-9% (inactive),-4.57% (inactive)
O=C(CS(=O)(=O)Cc1ccccc1)NCc1ccc2c(c1)OCO2,88% (inactive),123% (inactive),88.6% (inactive),81.4% (inactive),95.2% (inactive),63.3%,123% (inactive),-3.24% (inactive),92% (inactive),1% (inactive),-3.4% (inactive),-1.72% (inactive),-0.1% (inactive),104% (inactive),-0.24 (inactive),-87% (inactive),5.73% (inactive)
CC(NC(=O)c1ccc(N2CCNCC2)c([N+](=O)[O-])c1)C12CC3CC(CC(C3)C1)C2 (stereo not drawn),92.8% (inactive),111% (inactive),101% (inactive),114% (inactive),92.6% (inactive),56.9%,87.2% (inactive),9.13% (inactive),101% (inactive),-1% (inactive),-1.73% (inactive),-4.72% (inactive),0.8% (inactive),98.2% (inactive),-0.1 (inactive),7% (inactive),-23.2% (inactive)
Cn1cc(/C=C/C(=O)c2ccccc2)c2ccccc21,98% (inactive),107% (inactive),87.2% (inactive),133% (inactive),89.7% (inactive),58.1%,230% (inactive),-1.79% (inactive),102% (inactive),1% (inactive),32.6% (inactive),4.67% (inactive),-2% (inactive),101% (inactive),-0.1 (inactive),4% (inactive),-10.4% (inactive)
CC1(c2ccccc2)CC(C)(C)N2C(=O)C(=O)c3cccc1c32 (stereo not drawn),108% (inactive),97.4% (inactive),99.6% (inactive),81.1% (inactive),95.7% (inactive),60.1%,148% (inactive),-7.25% (inactive),109% (inactive),4% (inactive),20.4% (inactive),0.89% (inactive),3.44% (inactive),98.7% (inactive),0.15 (inactive),5% (inactive),0.8% (inactive)
COc1cc2nc(N3CCN(C(=O)C4CCCO4)CC3)nc(N)c2cc1OC (stereo not drawn),102% (inactive),106% (inactive),95.5% (inactive),92.6% (inactive),94% (inactive),55.7% and 64.6%,197% (inactive) and 148% (inactive),1.62% (inactive) and 5.61% (inactive),98% (inactive) and 91.7% (inactive),-3% (inactive) and 5% (inactive),20.9% (inactive),8.12% (inactive) and -5.62% (inactive),-29.6% (inactive) and 2.76% (inactive),109% (inactive) and 107% (inactive),-0.39 (inactive) and -0.33 (inactive),7% (inactive) and -13% (inactive),22.4% (inactive) and 10.1% (inactive)
COc1ccc(/C=C/C(=O)Nc2ccccc2C(=O)O)cc1OC,111% (inactive),110% (inactive),106% (inactive),76.9% (inactive),99.5% (inactive),60.2%,50.8% (inactive),-5.64% (inactive),123% (inactive),3% (inactive),12.8% (inactive),-8.31% (inactive),6.81% (inactive),96.9% (inactive),0.02 (inactive),3% (inactive),-5.62% (inactive)
CCOCCn1c(C(C)O)nc2ccccc21 (stereo not drawn),105% (inactive),96.2% (inactive),111% (inactive),98% (inactive),104% (inactive),62.6%,278% (inactive),20.3% (inactive),89.7% (inactive),1% (inactive),-7.33% (inactive),-8.14% (inactive),4.51% (inactive),95.3% (inactive),0.02 (inactive),-3% (inactive),7.09% (inactive)
O=C1C2CC=C(Cl)CC2C(=O)N1CCc1c[nH]c2ccccc12 (stereo not drawn),90.2% (inactive),108% (inactive),104% (inactive),80.9% (inactive),97.5% (inactive),55.5%,129% (inactive),16.2% (inactive),114% (inactive),8% (inactive),-5.28% (inactive),0.6% (inactive),-1.1% (inactive),103% (inactive),0.09 (inactive),12% (inactive),-12.3% (inactive)
